# A selection: hits, their analogues and other compounds. The true share with any hit is near 4%.
# MazEF act: MazEF (E. coli) toxin RNase activation; P0AE70; FAM/BHQ RNA-DNA oligo cleavage fluorescence, 5 h; activation, % at 20 µM; actives 0.32% (n = 350,000); AID 504720; in the data active means activation above about 50%
# Mtb bLac sens: beta-lactam sensitization of Mtb H37Rv; M. tuberculosis H37Rv growth with meropenem, percent inhibition; actives 0.27% (n = 330,000); inhibition, % at 25 µM; call rule not given here;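 further: growth measured after seven days incubation then overnight dye step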
# GDH-TPI counter: inhibits GDH-TPI coupling enzymes, artifact for Mtb FBA screen. inhibition, % at 4.8 µM. actives 1.2% (n = 360,000). GDH-TPI coupled enzyme counterscreen, NADH absorbance
# Mtb FBA inh: inhibits M. tuberculosis FBA enzyme | actives 2.3% (n = 360,000) | inhibition, % at 1 µM | P9WQA3 | purified M. tuberculosis FBA, fluorescence read-out; in the data active means inhibition above about 27%
# Target sequence (P9WQA3 whole entry, looked up): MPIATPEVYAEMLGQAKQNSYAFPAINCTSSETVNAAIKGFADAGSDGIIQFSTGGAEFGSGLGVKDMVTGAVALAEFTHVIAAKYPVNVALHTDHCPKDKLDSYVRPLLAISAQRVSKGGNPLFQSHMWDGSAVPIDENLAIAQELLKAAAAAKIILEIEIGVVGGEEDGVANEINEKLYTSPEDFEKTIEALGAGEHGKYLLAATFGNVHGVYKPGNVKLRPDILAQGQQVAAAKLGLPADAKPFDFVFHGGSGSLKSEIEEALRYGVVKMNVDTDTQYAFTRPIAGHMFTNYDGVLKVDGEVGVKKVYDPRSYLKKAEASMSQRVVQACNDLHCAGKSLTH
# CCHF vOTU inh-1: CCHFV vOTU protease inhibition; Pep-AMC fluorescence; inhibition, % at 11.5 µM; actives 0.55% (n = 370,000); AID 651958
# CCHF vOTU inh-2: CCHFV vOTU protease inhibition, confirmation | shares compounds with CCHF vOTU inh-1 | Recombinant CCHFV vOTU, Pep-AMC fluorescence | inhibition, % at 11.5 µM | actives 17% (n = 1,900) | AID 686976
# A number is an active result; n = inactive; x = no result given. Unless noted, no stated cut-off is given here; in the data, active means inhibition above about 30%; inactive means the rest.
SMILES,MazEF act,Mtb bLac sens,GDH-TPI counter,Mtb FBA inh,CCHF vOTU inh-1,CCHF vOTU inh-2
O=C1NC[C@@H](CCCCN2C[C@H](Cc3ccc(O)cc3)N(CCC3CCCCC3)C(=O)C2=O)N(CC2CCCCC2)C1=O,x,x,x,x,35,n
CN(Cc1ccc(F)cc1)C(=O)CN1C(=O)C2(OCCCO2)c2ccccc21,x,x,x,x,n,x
O=C(C(=O)N1CCN(S(=O)(=O)c2cccc3ccccc23)CC1)c1cccc(C(F)(F)F)c1,x,x,x,x,n,x
O=C(Nc1cccnc1)c1cc2cc(Br)ccc2o1,n,n,n,n,n,x
O=C(O)Cn1cc(/C=N/NC(=O)c2cc3cc(Br)ccc3o2)c2ccccc21,n,n,48,n,31,n
CN=C(Nc1cccnc1)c1cccc(C(F)(F)F)c1,n,n,n,n,49,n
CC(NC(=O)c1cc2ccc(C(F)(F)F)cc2nc1N)c1cccc2ccccc12 (stereo not given),x,x,x,x,n,x
COC(=O)c1cccc(-c2ccc(C(c3c(C)[nH][nH]c3=O)c3c(C)[nH][nH]c3=O)o2)c1,n,n,n,n,57.4,n
CCOC(=O)C1=C(C)OC(=CC=Cc2ccccc2)C1=O,n,x,n,n,30,n
CCN(CC(=O)Nc1ccccc1C(F)(F)F)CC(=O)c1[nH]c(C)c(C(C)=O)c1C,n,x,n,n,38,n
Cc1ccccc1CN1CCCCC(NC(=O)Nc2ccccc2)C1=O (stereo not given),x,x,x,x,n,x
C=CCc1ccc(OCCCNCc2ccccc2)c(OC)c1,n,n,n,n,30.9,n
C[C@H](O)[C@@H]1CN2CCc3ccc(-c4ccc5c(c4)OCO5)cc3[C@@H]2C[C@@H]1N(C)C(=O)c1cccc(Cl)c1,x,x,x,x,n,x
COc1nccnc1NS(=O)(=O)c1ccc(NC(=S)NC(=O)/C=C/c2ccc(F)cc2)cc1,n,n,n,n,38.2,n
CC(C)[C@H]1Cn2nnc(-c3ccccc3)c2Cn2c3ccccc3c(=O)n21,x,x,x,x,n,x
CCCCCCCCN1C(=O)[C@H](CC(=O)N2CCN(C(=O)OCC)CC2)C[C@@]2(C(=O)OC)CC(C)(C)CC=C12,x,x,x,x,31.5,n
COC(=O)[C@]12C[C@H](CC(=O)NCCCCc3ccccc3)C(=O)N(Cc3cccc4ccccc34)C1=C[C@H](C1CCCC1)O[C@@H]2C,x,x,x,x,n,x
O=C1N/C(=N/Nc2ccccc2)S/C1=C\c1ccccc1,n,n,n,n,32,n
CCOC(=O)c1cc2c(ccn2C)n1CC(=O)N(Cc1ccccc1)c1ccccc1,n,n,n,n,55,n
O=[N+]([O-])c1cc2ccccc2c(O)c1O,n,x,n,n,83,n
C[C@@H]1CN(C(=O)OC(C)(C)C)CCN1c1ccc(N2CC[C@H](O)C2)c(C#N)c1,x,x,x,x,48,n
Cc1ccc(NC(=O)COC(=O)C2C3CC4OC(=O)C2C4C3)cc1 (stereo not given),n,n,n,n,39.5,n
CCCCCCCCN1CN2Cc3ccc(C)cc3C2CS1(=O)=O (stereo not given),x,x,x,x,n,x
O=C1OC(Nc2cc(Br)cc3cccnc23)c2ccccc21 (stereo not given),n,n,n,n,111.4,99.8
O=C(C[C@@H]1C/C=C/CCCC(=O)O[C@H](c2ccccc2)CNC1=O)N[C@H](CO)Cc1ccccc1,n,n,n,n,31,n
SMILES,MazEF act,Mtb bLac sens,GDH-TPI counter,Mtb FBA inh,CCHF vOTU inh-1,CCHF vOTU inh-2
Cc1ccc(-c2nnc(SCC(=O)Nc3ccc4c(c3)OCCO4)n2-c2ccc(Cl)cc2)cc1,x,x,x,x,n,x
CCOC(=O)c1[nH]c2ccc(OC)cc2c1NC(=O)C(C)N1CCSCC1 (stereo not given),x,x,x,x,n,x
COCC(=O)N1CCC(C(=O)NCC2COc3ccccc3O2)CC1 (stereo not given),x,x,x,x,n,x
N#C/C(=N\Nc1cccc(Cl)c1)C(=O)c1ccccc1,n,n,n,n,34.9,n
CN1C(=O)C(=Cc2ccccc2OCc2ccc(Cl)cc2)C(=O)N(C)C1=O,n,n,n,n,n,x
COC(=O)c1ccccc1-c1ccc(C(c2c(C)[nH][nH]c2=O)c2c(C)[nH][nH]c2=O)o1,n,n,n,n,43.3,n
COc1ccc(C(=O)c2[nH]c(N)c(C(=O)c3c[nH]c4ccccc34)c2-c2ccc(OC)cc2)cc1,x,x,x,x,n,x
O=[N+]([O-])c1cccc2ccc(/C=C/c3cccc(Br)c3)nc12,n,n,n,n,31,n
CC1(C)CC(=O)c2sc(NC(=O)CN3CCOCC3)nc2C1,n,n,n,n,n,x

# Assay outcomes deposited in PubChem BioAssay by several laboratories.
